According to paper PMC11066047:

What was measured:
[1] = molecular target: 26S proteasome regulatory subunit RPN8 (UniProt Q08723); assay: cross-link between two proteins; cross-linking mass spectrometry
[2] = molecular target: 2-isopropylmalate synthase 2, mitochondrial (UniProt Q12166); assay: as above
[3] = molecular target: Ribosome-associated molecular chaperone SSB1 (UniProt P11484); assay: cross-link between two proteins; affinity purification or IP with mass spectrometry; cross-linking mass spectrometry
[4] = molecular target: 26S proteasome regulatory subunit 4 homolog (UniProt P40327); assay: cross-link between two proteins; cross-linking mass spectrometry
[5] = molecular target: 26S proteasome regulatory subunit 7 homolog (UniProt P33299); assay: as above
[6] = molecular target: 26S proteasome regulatory subunit RPN9 (UniProt Q04062); assay: as above
[7] = molecular target: ATP synthase subunit 4, mitochondrial (UniProt P05626); assay: as above
Elongation factor 3A = Elongation factor 3A (UniProt P16521); assay: cross-link between two proteins; affinity purification or IP with mass spectrometry; cross-linking mass spectrometry
[8] = molecular target: Heat shock protein homolog SSE1 (UniProt P32589); assay: cross-link between two proteins
[9] = molecular target: Heat shock protein homolog SSE2 (UniProt P32590); assay: cross-link between two proteins; affinity purification or IP with mass spectrometry; cross-linking mass spectrometry
[10] = molecular target: Large ribosomal subunit protein eL21A (UniProt Q02753); assay: as above
[11] = molecular target: Large ribosomal subunit protein eL8B (UniProt P29453); assay: as above
[12] = molecular target: Large ribosomal subunit protein uL24B (UniProt P53221); assay: as above
[13] = molecular target: Signal transduction protein MDG1 (UniProt P53885); assay: as above
[14] = molecular target: Small ribosomal subunit protein eS1B (UniProt P23248); assay: as above
[15] = molecular target: Small ribosomal subunit protein uS10 (UniProt P38701); assay: as above
[16] = molecular target: Small ribosomal subunit protein uS11B (UniProt P39516); assay: as above
[17] = molecular target: 26S proteasome regulatory subunit 8 homolog (UniProt Q01939); assay: cross-link between two proteins; cross-linking mass spectrometry
[18] = molecular target: 26S proteasome subunit RPT4 (UniProt P53549); assay: as above
[19] = molecular target: 26S proteasome regulatory subunit RPN3 (UniProt P40016); assay: as above
[20] = molecular target: 26S proteasome regulatory subunit RPN2 (UniProt P32565); assay: as above
[21] = molecular target: ATP-dependent RNA helicase DBP10 (UniProt Q12389); assay: as above

Chain of 26S proteasome regulatory subunit RPN3 (P40016 whole entry): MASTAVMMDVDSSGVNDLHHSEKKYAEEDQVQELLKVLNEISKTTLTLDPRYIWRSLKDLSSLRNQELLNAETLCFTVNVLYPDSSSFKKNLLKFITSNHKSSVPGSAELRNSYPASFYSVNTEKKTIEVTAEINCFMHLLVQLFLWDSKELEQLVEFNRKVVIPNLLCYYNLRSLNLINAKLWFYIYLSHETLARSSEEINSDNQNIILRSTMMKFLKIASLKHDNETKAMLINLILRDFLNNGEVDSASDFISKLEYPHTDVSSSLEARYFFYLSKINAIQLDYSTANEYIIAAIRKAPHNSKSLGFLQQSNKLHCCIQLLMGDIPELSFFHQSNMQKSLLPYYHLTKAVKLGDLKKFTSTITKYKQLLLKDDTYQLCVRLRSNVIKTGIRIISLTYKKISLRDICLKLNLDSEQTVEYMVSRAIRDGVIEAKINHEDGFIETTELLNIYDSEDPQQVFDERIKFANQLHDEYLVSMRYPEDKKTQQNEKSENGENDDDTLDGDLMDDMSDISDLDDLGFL
Chain of 26S proteasome regulatory subunit 4 homolog (P40327 whole entry): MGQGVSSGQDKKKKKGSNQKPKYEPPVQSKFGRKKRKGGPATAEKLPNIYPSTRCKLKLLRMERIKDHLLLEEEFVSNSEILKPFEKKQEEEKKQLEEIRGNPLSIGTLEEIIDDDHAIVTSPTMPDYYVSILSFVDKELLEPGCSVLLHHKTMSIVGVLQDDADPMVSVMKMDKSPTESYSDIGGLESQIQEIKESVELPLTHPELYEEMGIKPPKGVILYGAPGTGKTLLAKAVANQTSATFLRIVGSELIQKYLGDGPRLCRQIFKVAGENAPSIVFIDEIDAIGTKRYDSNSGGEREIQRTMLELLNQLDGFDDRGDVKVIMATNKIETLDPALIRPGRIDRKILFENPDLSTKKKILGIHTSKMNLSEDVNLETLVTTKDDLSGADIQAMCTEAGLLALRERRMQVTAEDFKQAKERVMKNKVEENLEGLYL
Chain of Ribosome-associated molecular chaperone SSB1, P11484 (P11484 whole entry): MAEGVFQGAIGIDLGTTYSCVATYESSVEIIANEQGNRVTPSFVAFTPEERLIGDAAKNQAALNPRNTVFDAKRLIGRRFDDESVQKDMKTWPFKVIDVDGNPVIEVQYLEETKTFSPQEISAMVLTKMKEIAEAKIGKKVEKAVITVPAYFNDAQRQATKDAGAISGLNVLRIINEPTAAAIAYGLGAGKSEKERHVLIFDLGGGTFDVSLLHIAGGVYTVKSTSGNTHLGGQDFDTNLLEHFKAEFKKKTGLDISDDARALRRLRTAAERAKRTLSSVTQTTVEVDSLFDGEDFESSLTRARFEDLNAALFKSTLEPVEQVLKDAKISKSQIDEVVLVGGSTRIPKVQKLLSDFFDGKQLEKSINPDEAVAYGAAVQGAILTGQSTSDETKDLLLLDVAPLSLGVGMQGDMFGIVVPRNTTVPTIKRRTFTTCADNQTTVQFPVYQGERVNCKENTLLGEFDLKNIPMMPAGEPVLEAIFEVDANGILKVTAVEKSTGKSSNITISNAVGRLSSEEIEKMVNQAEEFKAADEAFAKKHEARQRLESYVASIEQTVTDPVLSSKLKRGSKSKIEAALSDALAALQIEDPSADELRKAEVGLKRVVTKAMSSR
Chain of 26S proteasome subunit RPT4 (P53549 whole entry): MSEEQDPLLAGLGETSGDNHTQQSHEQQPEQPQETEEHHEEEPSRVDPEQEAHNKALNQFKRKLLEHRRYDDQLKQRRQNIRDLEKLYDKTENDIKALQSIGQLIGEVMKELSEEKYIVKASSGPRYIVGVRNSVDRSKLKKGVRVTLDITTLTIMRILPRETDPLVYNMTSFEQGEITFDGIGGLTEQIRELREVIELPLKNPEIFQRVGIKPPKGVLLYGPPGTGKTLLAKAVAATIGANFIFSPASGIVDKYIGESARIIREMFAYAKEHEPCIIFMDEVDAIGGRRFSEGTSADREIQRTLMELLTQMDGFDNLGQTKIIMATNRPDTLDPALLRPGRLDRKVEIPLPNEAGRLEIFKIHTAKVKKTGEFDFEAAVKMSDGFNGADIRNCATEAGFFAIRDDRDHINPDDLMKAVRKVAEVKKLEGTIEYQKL
Chain of 26S proteasome regulatory subunit 8 homolog (Q01939 whole entry): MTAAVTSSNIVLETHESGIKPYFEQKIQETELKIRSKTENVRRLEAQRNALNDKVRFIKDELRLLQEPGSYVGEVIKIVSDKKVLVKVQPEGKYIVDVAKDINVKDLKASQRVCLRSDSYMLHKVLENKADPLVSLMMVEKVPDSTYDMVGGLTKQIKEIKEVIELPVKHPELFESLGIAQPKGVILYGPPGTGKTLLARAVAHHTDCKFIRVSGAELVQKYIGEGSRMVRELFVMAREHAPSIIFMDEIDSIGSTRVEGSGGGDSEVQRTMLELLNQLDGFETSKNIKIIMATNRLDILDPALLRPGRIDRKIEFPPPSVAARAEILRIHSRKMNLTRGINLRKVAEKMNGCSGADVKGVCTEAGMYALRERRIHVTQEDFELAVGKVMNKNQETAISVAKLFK
Chain of 26S proteasome regulatory subunit RPN8 (Q08723 whole entry): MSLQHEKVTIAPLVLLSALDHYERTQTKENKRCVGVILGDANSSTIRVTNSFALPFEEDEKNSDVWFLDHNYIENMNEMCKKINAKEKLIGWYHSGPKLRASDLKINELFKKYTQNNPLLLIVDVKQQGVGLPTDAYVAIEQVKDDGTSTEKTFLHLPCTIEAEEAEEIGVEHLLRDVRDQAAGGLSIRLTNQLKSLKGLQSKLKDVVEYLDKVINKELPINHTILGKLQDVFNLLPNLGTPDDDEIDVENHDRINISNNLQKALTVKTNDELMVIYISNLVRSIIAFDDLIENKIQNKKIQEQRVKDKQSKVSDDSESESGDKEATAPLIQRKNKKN
Chain of Ribosome-associated molecular chaperone SSB1 (P11484 whole entry): as the sequence (P11484 whole entry) above
Chain of Large ribosomal subunit protein eL21A (Q02753 whole entry): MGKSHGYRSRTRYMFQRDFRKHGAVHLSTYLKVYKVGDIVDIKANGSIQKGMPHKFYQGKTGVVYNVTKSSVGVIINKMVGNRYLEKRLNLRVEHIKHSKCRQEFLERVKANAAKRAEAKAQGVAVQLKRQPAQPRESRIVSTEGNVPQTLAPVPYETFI
Chain of 26S proteasome regulatory subunit RPN9 (Q04062 whole entry): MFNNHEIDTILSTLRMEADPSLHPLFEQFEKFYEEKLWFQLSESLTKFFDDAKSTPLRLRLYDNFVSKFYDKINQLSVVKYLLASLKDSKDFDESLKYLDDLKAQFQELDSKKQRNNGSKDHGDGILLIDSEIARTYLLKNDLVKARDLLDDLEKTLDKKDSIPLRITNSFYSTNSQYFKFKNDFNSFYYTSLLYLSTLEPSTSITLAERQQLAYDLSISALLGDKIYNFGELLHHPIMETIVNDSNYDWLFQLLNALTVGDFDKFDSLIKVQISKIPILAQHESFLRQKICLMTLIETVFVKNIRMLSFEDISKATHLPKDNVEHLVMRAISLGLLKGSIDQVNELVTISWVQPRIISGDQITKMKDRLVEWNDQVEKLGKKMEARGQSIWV
Chain of Large ribosomal subunit protein uL24B (P53221 whole entry): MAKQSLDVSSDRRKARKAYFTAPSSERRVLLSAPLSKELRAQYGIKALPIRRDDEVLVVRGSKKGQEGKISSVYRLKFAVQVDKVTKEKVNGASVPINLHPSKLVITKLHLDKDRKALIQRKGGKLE
Chain of Heat shock protein SSA2, P10592 (P10592 whole entry): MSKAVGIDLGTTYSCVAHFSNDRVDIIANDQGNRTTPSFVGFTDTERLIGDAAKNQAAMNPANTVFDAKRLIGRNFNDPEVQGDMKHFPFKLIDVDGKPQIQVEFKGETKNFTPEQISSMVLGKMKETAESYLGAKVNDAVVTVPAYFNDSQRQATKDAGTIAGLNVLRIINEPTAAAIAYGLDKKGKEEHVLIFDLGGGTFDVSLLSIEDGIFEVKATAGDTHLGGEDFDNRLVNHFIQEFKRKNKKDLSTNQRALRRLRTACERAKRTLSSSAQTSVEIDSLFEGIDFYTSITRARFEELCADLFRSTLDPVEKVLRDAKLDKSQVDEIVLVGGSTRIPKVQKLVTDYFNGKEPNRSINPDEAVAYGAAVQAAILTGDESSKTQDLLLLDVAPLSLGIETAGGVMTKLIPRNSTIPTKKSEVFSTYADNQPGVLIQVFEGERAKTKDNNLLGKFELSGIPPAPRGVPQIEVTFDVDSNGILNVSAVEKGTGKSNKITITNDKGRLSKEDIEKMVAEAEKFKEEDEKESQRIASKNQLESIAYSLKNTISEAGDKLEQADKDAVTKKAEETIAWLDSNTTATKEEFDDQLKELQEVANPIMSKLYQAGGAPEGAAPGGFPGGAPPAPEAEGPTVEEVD
Chain of Heat shock protein homolog SSE1 (P32589 whole entry): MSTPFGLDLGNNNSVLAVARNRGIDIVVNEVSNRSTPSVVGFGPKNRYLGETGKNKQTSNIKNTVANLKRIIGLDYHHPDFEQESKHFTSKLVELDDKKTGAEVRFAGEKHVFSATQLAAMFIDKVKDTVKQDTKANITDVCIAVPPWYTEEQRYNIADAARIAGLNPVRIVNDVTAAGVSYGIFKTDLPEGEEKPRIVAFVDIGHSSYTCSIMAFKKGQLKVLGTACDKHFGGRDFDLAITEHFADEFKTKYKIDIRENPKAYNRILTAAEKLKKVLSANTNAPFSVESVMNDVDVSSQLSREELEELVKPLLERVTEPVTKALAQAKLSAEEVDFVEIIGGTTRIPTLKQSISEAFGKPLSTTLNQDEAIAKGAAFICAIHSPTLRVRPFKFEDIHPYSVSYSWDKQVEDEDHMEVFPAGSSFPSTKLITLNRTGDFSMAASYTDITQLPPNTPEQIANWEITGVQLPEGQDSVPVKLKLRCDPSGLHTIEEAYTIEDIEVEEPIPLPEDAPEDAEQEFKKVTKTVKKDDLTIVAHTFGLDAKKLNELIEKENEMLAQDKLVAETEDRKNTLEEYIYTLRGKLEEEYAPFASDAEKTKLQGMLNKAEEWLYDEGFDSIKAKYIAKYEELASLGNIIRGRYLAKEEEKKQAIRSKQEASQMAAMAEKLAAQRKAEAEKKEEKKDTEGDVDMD
Chain of Small ribosomal subunit protein uS10 (P38701 whole entry): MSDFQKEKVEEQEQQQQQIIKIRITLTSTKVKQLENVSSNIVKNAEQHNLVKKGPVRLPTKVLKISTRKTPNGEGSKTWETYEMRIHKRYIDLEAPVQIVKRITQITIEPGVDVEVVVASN

Q: For “26S proteasome regulatory subunit RPN10, P38886”, which “listed as a hit” value [1] is on record?
A: yes

Q: With 2-isopropylmalate synthase, P06208 as the substance, how does the “listed as a hit” value [2] read?
A: yes

Q: How did the “listed as a hit” value [3] turn out when Heat shock protein SSA2, P10592 was run?
A: yes

Q: How did the “listed as a hit” value [4] turn out when “26S proteasome regulatory subunit 6A, P33297” was run?
A: yes

Q: And the “listed as a hit” value [5]?
A: yes

Q: What about the “listed as a hit” value [6] of the same substance?
A: yes

Q: “ATP synthase subunit beta, mitochondrial, P00830” was tested. Which “listed as a hit” value [7] did it give?
A: yes

Q: “Ribosome-associated molecular chaperone SSB1, P11484” was tested. Which “listed as a hit” value (Elongation factor 3A) did it give?
A: yes

Q: And the “listed as a hit” value [8]?
A: yes

Q: And the “listed as a hit” value [9]?
A: yes

Q: And the “listed as a hit” value [10]?
A: yes

Q: What about the “listed as a hit” value [11] of the same substance?
A: yes

Q: What about the “listed as a hit” value [12] of the same substance?
A: yes

Q: And the “listed as a hit” value [13]?
A: yes

Q: What about the “listed as a hit” value [14] of the same substance?
A: yes

Q: What about the “listed as a hit” value [15] of the same substance?
A: yes

Q: What about the “listed as a hit” value [16] of the same substance?
A: yes

Q: Which “listed as a hit” value [17] does the source give for “Ubiquitin C-terminal hydrolase RPN11, P43588” here?
A: yes

Q: And the “listed as a hit” value [1]?
A: yes

Q: What about the “listed as a hit” value [18] of the same substance?
A: yes

Q: With “26S proteasome regulatory subunit RPN2, P32565” as the substance, how does the “listed as a hit” value [4] read?
A: yes

Q: What about the “listed as a hit” value [17] of the same substance?
A: yes

Q: And the “listed as a hit” value [19]?
A: yes

Q: How did the “listed as a hit” value [3] turn out when “Large ribosomal subunit protein uL29B, P0CX85” was run?
A: yes

Q: “26S proteasome regulatory subunit RPN13, O13563” was tested. Which “listed as a hit” value [20] did it give?
A: yes

Q: With Heat shock protein STI1, P15705 as the substance, how does the “listed as a hit” value [19] read?
A: yes

Q: How did the “listed as a hit” value [4] turn out when “26S proteasome regulatory subunit 7 homolog, P33299” was run?
A: yes

Q: What does the source list for “26S proteasome regulatory subunit 6B homolog, P33298”?
A: listed as a hit [19]: yes; listed as a hit [18]: yes

Q: How did the “listed as a hit” value [21] turn out when “Ribosome biogenesis protein NSA2, P40078” was run?
A: yes
